# CHT PAM: CHT positive allosteric modulators, primary screen, cell-based, membrane potential dye, choline EC20 | B-score at 10 µM | AID 488977, 2010 | CHT-expressing cells; hits give high values; LV-AA mutant CHT in HEK293 cells | actives 0.49% (n = 310,000);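 active = initial fluorescence not abnormally high and integrated response B-score, plate-corrected, over 3 SD above library mean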
# EP2 mod: EP2 receptor modulators, cAMP readout, primary screen, cell-based, HTRF cAMP, PGE2 stimulation | induction, % at 25 µM | actives 0.83% (n = 260,000) | EP2-expressing cells, cAMP HTRF FRET, PGE2 co-stimulation | Prostaglandin E2 receptor EP2 subtype (Homo sapiens), P43116;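 active = compounds whose cAMP rise, as percent of the full-agonist control response, exceeds 60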;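 also: rat C6 glioma line stably carrying human EP2 under a CMV promoter; the protocol text gives 20 µM as final concentration; 100% = response of wells given 1 µM PGE2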
# CHT block: inhibitors of human choline transporter CHT | High affinity choline transporter 1 (Homo sapiens), Q9GZV3 | actives 0.86% (n = 310,000) | B-score at 10 µM | CHT-expressing cells, membrane potential dye, choline response; hits give low values;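 active = B-score over 3 SD under the library average, and starting fluorescence ratio not unusually high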;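 also: choline stimulus applied at its EC90 after an EC20 pre-addition; B-score computed on integrated fluorescence ratio after choline addition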
# EP2 antag: human EP2 receptor antagonists, primary screen, TR-FRET cAMP, C6 glioma cells; C6 glioma cells expressing human EP2; cells stimulated with saturating PGE2; actives 0.52% (n = 260,000); inhibition, % at 25 µM;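 active = percent inhibition above 40 after rounding to a whole number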;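 also: rat C6 glioma host cells with rolipram phosphodiesterase inhibitor present; the protocol text gives 20 µM as final concentration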
# EP2 confirm: cAMP induction in EP2, EP4, beta2-AR and parental cells, confirmation, counter-screen for EP2 modulator project, cell-based, five parallel assays, C6 glioma, HEK293 | actives 47% (n = 1,300) | cAMP HTRF induction; plus low (about EC15) PGE2 agonist | calls only at 20 µM (by protocol) | AID 1080, 2008 | shares compounds with EP2 mod;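 active = cAMP induction above 50% in the main assay while under 30% in all four parallel counter assays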;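 also: rat C6 glioma cells stably expressing human EP2 receptor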
# * hit, by the source's call; i = inactive; x = not tested or not shown; + = active, no number; ! = repeats disagree. This is a sample that favours compounds with a hit; in the whole collection about 2% have one here.
SMILES,CHT PAM,EP2 mod,CHT block,EP2 antag,EP2 confirm
CCOC(=O)C1=NN(c2ccc(C)cc2)C2(S1)SC(C(C)=O)=C(C)N2c1ccccc1 (stereo unspecified),i,74*,i,5,+
CCOC(=O)c1c(NC(=O)c2ccoc2C)sc(C)c1C,i,77*,i,17,i
CCC1Oc2ccc(C)cc2N(Cc2cccc(C)c2)C1=O (stereo unspecified),i,75*,i,6,+
COc1ccc(-n2c(Cc3ccccc3)nnc2SCC(=O)N2CCOCC2)cc1,x,-14,x,13,x
CCOC(=O)C1=C(C)NC(C)=C(C(=O)OC)C1c1cccc(Cl)c1Cl (stereo unspecified),i,65*!,i,9,i
CCCc1cc(=O)[nH]c(SCC(=O)N2CCC(C(=O)OCC)CC2)n1,i,68*,i,13,i
CCOC(=O)c1c(-c2ccc(C)cc2)csc1NC(=O)CCN1CC(C)OC(C)C1 (stereo unspecified),i,86*,i,6,+
COc1ccc(C(C)C)cc1S(=O)(=O)N1CCC(O)(c2ccccc2)C1 (stereo unspecified),x,-21,x,4,x
O=C(c1ccco1)N1N=C(c2ccc(Br)cc2)CC1(O)C(F)(F)F (stereo unspecified),i,86*,i,11,+
CSc1nc(N2CCOCC2)c2sccc2n1,i,6,i,5,x
CCC(=O)N(CCc1ccccc1)Cc1cc2cc(C)cc(C)c2[nH]c1=O,x,-29,x,11,x
Cc1sc(NC(=O)c2ccccc2F)c(CN2CCCCC2)c1C,i,84*,i,17,i
Cc1ccccc1Cn1c2ccccc2c2cn[nH]c(=O)c21,i,62*,i,-7,+
Cc1ccc2oc(C(=O)N[C@H](C)Cn3nnc4ccccc43)cc(=O)c2c1,x,-23,x,7,x
CCc1nc2c(cnn2-c2ccc(Cl)cc2)c(=O)n1-c1ccc(OC)cc1,i,81*,i,17,i
CC(C)(C)C1CCc2onc(C(=O)Nc3cccnc3)c2C1 (stereo unspecified),i,52,i,3,i
CCOC(=O)C(C)Sc1nc2c(C)cccc2cc1C#N (stereo unspecified),x,52,x,8,x
COc1ccc(C(=O)N2CCc3c(nc(C)[nH]c3=O)C2)c2ccccc12,x,2,x,1,x
Cc1oc(-c2ccccc2)cc1C(=O)Nc1cccc(/C=C/C(=O)O)c1,x,92*,x,9,+
Cc1c(CCOC(=O)c2ccccc2)sc[n+]1Cc1ccccc1,i,21,i,7,x
CCOC(=O)c1c(-c2ccc(OC)cc2)csc1NC(=O)CCN1CCOCC1,i,56,i,7,x
O=C(O)C1C(c2ccccc2)C(C(=O)OCc2ccco2)C1c1ccccc1 (stereo unspecified),i,15,i,8,x
COC(=O)c1ccccc1NC(=O)COC(=O)CSc1nc2ccccc2[nH]1,x,-37,x,13,x
CCC(c1nnnn1C1CCCCC1)N(Cc1cc2cc(C)cc(C)c2[nH]c1=O)C1CCCC1 (stereo unspecified),x,23,x,8,x
COc1ccc(-c2c(C)nn3c(C4CCCN(C(=O)OC(C)(C)C)C4)ccnc23)cc1 (stereo unspecified),x,-54,x,x,x
SMILES,CHT PAM,EP2 mod,CHT block,EP2 antag,EP2 confirm
Cc1ccc(S(=O)(=O)N2c3ccccc3OCC2C(C)(C)C)cc1 (stereo unspecified),i,88*,i,5,+
Cn1c(N2CCC(C(=O)Nc3ncn[nH]3)CC2)nc2ccccc21,x,-35,x,10,x
O=C(c1ccccn1)N1CCC(O)(c2ccccn2)CC1,x,25,x,x,x
COc1ccc(-c2csc(NC(=O)CSc3nnc4c(C)cc5ccccc5n34)n2)cc1,x,-24,x,11,x
O=c1c2c(nc3n1CCCCC3)-c1ccccc1CC21CCCCC1,i,66*,i,6,+
COC(=O)c1cccc(-n2nnnc2SCC(=O)NCc2ccc3c(c2)OCO3)c1,x,-22,x,12,x
NCCc1c(-c2ccccc2)n(-c2ccccc2)c2ccccc12,x,72*,x,3,+
Cc1cccc(OCC(=O)Nc2ccccc2-c2ccccc2)c1,i,71*,i,6,+

# Bioassay records deposited in PubChem by several laboratories.
